According to PubChem BioAssay (Tox21):
“And” between values parts separate entries of the source, which are not always exact repeats. Equal values may be shown once. Inconclusive results are not listed. The source made the active and inactive calls. Unless noted, calls follow the shape of the full dose curve.

Key:
[1] = Nuclear factor erythroid 2-related factor 2/antioxidant responsive element (Nrf2/ARE) small molecule agonists: qHTS cell viability counter screen in human keratinocytes (AID 1919968; active = well fitted curve in the direction sought with a large enough effect in the repeat runs; an effect the other way counts as inactive or inconclusive; also: nearly all actives have a fitted effect of over 55% in size; also: potency is read from the fitted curve at half-maximal effect)
In short: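 Parallel cytotoxicity read: KeratinoSens HaCaT cells, compound treatment 23 h, viability by CellTiter-Fluor fluorescence 1 h post-reagent.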

[2] = Nuclear factor erythroid 2-related factor 2/antioxidant responsive element (Nrf2/ARE) small molecule agonists: luciferase reporter gene qHTS assay in human keratinocytes (AID 1919969); also: nearly all actives have a fitted effect of over 35% in size
[3] = target: Gonadotropin-releasing hormone receptor (Homo sapiens) (UniProt P30968); assay: Human gonadotropin-releasing hormone receptor (GnRHR) small molecule agonists, calcium flux assay in GnRHR-HEK293 cells (AID 1920063); also: nearly all actives have a fitted effect of over 35% in size
In short: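 Calcium flux, agonist mode, human GnRHR stably integrated in HEK293; dye 1 h at 37 C before compound; Ex/Em=480/540 kinetic read, 3 min; 15 concentrations, triplicate.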

[4] = target: KiSS-1 receptor (Homo sapiens) (UniProt Q969F8); assay: Human kisspeptin (KISS1R) small molecule agonists, calcium flux assay in KISS1R-HEK293 cells (AID 1920064; active = well fitted curve in the direction sought with a large enough effect in the repeat runs; an effect the other way counts as inactive or inconclusive)
In short: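 Triplicate 15-concentration series were applied to dye-loaded human KISS1R HEK293 cells, and agonist-evoked calcium fluorescence was captured for 3 min.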

[5] = G protein-coupled receptor (GPCR) small molecule agonists, calcium flux assay: HEK293 wild type cell line counter screen (AID 1920065)
In short: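 Non-specific calcium responders were flagged by adding DMSO-dissolved compounds to dye-loaded cells and reading 480/540 nm fluorescence each second for 3 min; ATP served as positive control.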

[6] = p53 small molecule agonists, cell-based qHTS assay with human liver microsomes (AID 1963577);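 also: p53 response element beta-lactamase reporter cells with liver microsomes plus NADPH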
In short: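 Reporter activation was measured by LiveBLAzer fluorescence intensity in p53RE-bla cells, which had been exposed to compounds for 16 h at 37 C alongside 0.5 mg/mL human liver microsomes and 0.5 mg/mL NADPH (final concentrations).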

[7] = p53 small molecule agonists, cell-based qHTS assay with rat liver microsomes (AID 1963578)
In short: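 Compound in DMSO added to p53RE-bla cells 5 h post-plating; rat microsomes/NADPH 0.5 mg/mL final; 16 h, 37 C; LiveBLAzer 2 h RT.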

[8] = p53 small molecule agonists, cell-based qHTS assay with human liver microsomes: qHTS cell viability counter screen (AID 1963579); also: nearly all actives have a fitted effect of over 45% in size
In short: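 HLM-supplemented (0.5 mg/mL final) and NADPH-supplemented (0.5 mg/mL final) p53RE-bla cultures, 4,000 cells per well, were dosed with compounds in DMSO for 16 h at 37 C; luminescent ATP detection (CellTiter-Glo, 30 min, room temperature) quantified surviving cells.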

[9] = p53 small molecule agonists, cell-based qHTS assay with rat liver microsomes: qHTS cell viability counter screen (AID 1963580); also: nearly all actives have a fitted effect of over 45% in size
In short: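 Cytotoxicity counter screen: intracellular ATP measured by CellTiter-Glo luminescence in the same wells as the beta-lactamase reporter read, on HCT-116 p53RE-bla cells exposed 16 h at 37 C to compounds with rat liver microsomes and NADPH, each 0.5 mg/mL final.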

[10] = p53 small molecule agonists, cell-based qHTS assay: qHTS cell viability counter screen (AID 1963581); also: nearly all actives have a fitted effect of over 45% in size
In short: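 Multiplexed with the reporter read, a CellTiter-Glo step (30 min, room temperature) gauges ATP-based viability of HCT-116 p53RE-bla cells after 16 h compound incubation at 37 C.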

[11] = p53 small molecule agonists, cell-based qHTS assay (AID 1963582; active = well fitted activation curve with a large enough effect in the signal ratio in the repeat runs, not every such curve was filed as active; the % refers to the signal ratio)
In short: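 Beta-lactamase reporter cells (p53RE-bla) treated with compounds for 16 h at 37 C; FRET substrate, 2 h, room temperature; fluorescence intensity.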

[12] = target: 5-hydroxytryptamine receptor 2A (Homo sapiens) (UniProt P28223); assay: 5-hydroxytryptamine receptor 2A (HTR2A) small molecule antagonists, cell-based qHTS assay (AID 1963586); also: nearly all actives have a fitted effect of over 45% in size
In short: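 CHO cells stably expressing human HTR2A were plated for 18 h at 37 C, then loaded with calcium dye for 1 h. Compounds were preincubated 5 min at room temperature before DOI (4 nM solution) was added. Kinetic fluorescence was read for 3 min.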

[13] = target: 5-hydroxytryptamine receptor 2A (Homo sapiens) (UniProt P28223); assay: 5-hydroxytryptamine receptor 2A (HTR2A) small molecule agonists, cell-based qHTS assay (AID 1963587); also: nearly all actives have a fitted effect of over 30% in size
In short: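 CHO cells stably expressing human HTR2A, plated 18 h, loaded with calcium dye 1 h at 37 C. Agonist mode: compounds added and intracellular calcium fluorescence recorded kinetically for 2 min at 1 sec intervals.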

[14] = target: Muscarinic acetylcholine receptor M1 (Homo sapiens) (UniProt P11229); assay: Cholinergic receptor muscarinic 1 (CHRM1) small molecule antagonists, cell-based qHTS assay (AID 1963588); also: nearly all actives have a fitted effect of over 40% in size
In short: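 Compounds were tested at 15 concentrations in three independent runs. Dye-loaded CHRM1-CHO cells were exposed 5 min at room temperature before stimulation by acetylcholine added at 50nM. Intracellular calcium was read kinetically on FDSS for 3 min.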

[15] = target: Muscarinic acetylcholine receptor M1 (Homo sapiens) (UniProt P11229); assay: Cholinergic receptor muscarinic 1 (CHRM1) small molecule agonists, cell-based qHTS assay (AID 1963589); also: nearly all actives have a fitted effect of over 35% in size
In short: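 qHTS, 15-point titration, 3 independent runs: compounds pin-transferred onto dye-loaded CHRM1-CHO cells (human M1), calcium fluorescence followed every second to detect agonism.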

[16] = cAMP Responsive Elements (CRE) small molecule agonists, cell-based qHTS assay (AID 1963590)
In short: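 Quantitative HTS for CRE agonists: HEK 293T CRE-bla cells, overnight plating, 3 h compound incubation at 37 C/5% CO2, then 2 h room-temperature LiveBLAzer B/G FRET substrate loading.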

[17] = cAMP Responsive Elements (CRE) small molecule antagonists, cell-based qHTS assay (AID 1963591; active = well fitted inhibition curve with a large enough effect in the signal ratio in the repeat runs, not every such curve was filed as active; the % refers to the signal ratio)
In short: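 Fluorescence intensity from cleaved LiveBLAzer B/G substrate (2 h, room temperature) quantified CRE-bla activity in HEK 293T cells exposed 3 h to compound with 0.25 uM final NKH477.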

[18] = target: Beta-2 adrenergic receptor (Homo sapiens) (UniProt P07550); assay: Adrenergic beta2 receptor (ADRB2) small molecule antagonists, cell-based qHTS assay (AID 1963592); also: series mostly up to about 92 µM; nearly all actives have a fitted effect of over 50% in size
In short: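 Assay format: CHO-ADRB2 cells, 18-20hr seeding at 37C/5% CO2, then compound plus 1nM isoproterenol agonist mix for 0.5hr RT. Homogeneous time-resolved fluorescence cAMP detection after 1hr, expressed as 665/615 nm ratio.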

[19] = target: D(2) dopamine receptor (Homo sapiens) (UniProt P14416); assay: Dopamine D2 receptor (DRD2) small molecule agonists, cell-based qHTS assay (AID 1963594); also: nearly all actives have a fitted effect of over 35% in size
In short: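 HEK293 cells stably expressing human DRD2, pre-treated with PDE inhibitor Ro20-1724 (0.1 mM final) and compound 10 min at room temperature, then stimulated with NKH477 (200nM […]) for 30 min. cAMP read by HTRF (665/620 nm).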

[20] = target: D(2) dopamine receptor (Homo sapiens) (UniProt P14416); assay: Dopamine D2 receptor (DRD2) small molecule antagonists, cell-based qHTS assay (AID 1963595; active = well fitted inhibition curve with a large enough effect in the signal ratio in the repeat runs, with a control signal flat; the % refers to the signal ratio)
In short: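 Human DRD2 antagonist qHTS measuring cAMP by HTRF. The cells are exposed to compound for 10 min, then to NKH477 (200 nM) and quinpirole (12 nM) for 30 min at RT, with Ro20-1724 (0.1 mM) present throughout.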
% is scaled to controls: 0 for no effect and ±100 for the full control effect.

Sequence of Muscarinic acetylcholine receptor M1 (Homo sapiens) (P11229 whole entry, looked up): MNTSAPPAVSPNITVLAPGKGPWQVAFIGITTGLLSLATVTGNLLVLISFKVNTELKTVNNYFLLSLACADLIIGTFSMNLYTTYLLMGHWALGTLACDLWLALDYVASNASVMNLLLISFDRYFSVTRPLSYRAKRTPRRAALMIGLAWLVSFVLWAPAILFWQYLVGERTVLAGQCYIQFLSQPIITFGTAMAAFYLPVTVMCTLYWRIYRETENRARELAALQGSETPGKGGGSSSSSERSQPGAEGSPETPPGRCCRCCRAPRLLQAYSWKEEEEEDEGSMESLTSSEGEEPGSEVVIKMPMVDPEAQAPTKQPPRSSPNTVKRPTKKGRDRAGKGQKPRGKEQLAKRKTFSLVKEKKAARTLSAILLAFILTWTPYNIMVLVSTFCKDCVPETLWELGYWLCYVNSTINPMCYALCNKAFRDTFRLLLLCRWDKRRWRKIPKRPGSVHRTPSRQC
Sequence of Gonadotropin-releasing hormone receptor (Homo sapiens) (P30968 whole entry, looked up): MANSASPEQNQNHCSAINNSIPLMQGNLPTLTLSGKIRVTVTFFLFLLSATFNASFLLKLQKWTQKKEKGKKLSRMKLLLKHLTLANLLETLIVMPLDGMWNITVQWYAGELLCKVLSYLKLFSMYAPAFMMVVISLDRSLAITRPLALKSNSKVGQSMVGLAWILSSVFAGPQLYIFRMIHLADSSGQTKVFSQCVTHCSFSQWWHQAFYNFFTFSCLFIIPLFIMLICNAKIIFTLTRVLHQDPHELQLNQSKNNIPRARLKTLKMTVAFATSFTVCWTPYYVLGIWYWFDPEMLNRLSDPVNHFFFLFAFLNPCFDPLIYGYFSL
Sequence of 5-hydroxytryptamine receptor 2A (Homo sapiens) (P28223 whole entry, looked up): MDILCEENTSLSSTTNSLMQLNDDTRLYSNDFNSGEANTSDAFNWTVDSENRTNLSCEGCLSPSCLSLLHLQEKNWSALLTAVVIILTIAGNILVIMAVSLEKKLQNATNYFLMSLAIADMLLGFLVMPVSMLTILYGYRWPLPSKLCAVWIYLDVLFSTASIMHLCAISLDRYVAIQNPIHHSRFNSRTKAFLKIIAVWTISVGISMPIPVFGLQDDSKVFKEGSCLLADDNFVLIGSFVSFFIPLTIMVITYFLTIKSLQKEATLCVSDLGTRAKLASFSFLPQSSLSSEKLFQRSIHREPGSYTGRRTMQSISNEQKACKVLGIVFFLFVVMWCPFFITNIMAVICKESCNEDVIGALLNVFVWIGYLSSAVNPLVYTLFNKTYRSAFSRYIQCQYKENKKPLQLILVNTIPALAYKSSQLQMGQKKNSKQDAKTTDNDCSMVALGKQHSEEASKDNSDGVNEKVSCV
Sequence of KiSS-1 receptor (Homo sapiens) (Q969F8 whole entry, looked up): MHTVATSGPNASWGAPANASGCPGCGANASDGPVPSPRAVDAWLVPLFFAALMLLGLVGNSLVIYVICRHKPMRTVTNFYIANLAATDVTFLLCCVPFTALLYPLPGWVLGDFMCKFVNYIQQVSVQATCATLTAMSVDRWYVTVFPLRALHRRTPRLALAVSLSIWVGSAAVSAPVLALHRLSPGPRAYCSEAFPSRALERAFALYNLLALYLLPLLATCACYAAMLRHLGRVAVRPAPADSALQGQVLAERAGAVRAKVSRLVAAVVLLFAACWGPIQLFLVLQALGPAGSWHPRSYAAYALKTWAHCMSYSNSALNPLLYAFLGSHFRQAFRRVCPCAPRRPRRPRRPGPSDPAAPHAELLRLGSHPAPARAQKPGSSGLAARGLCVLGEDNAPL
Sequence of D(2) dopamine receptor (Homo sapiens) (P14416 whole entry, looked up): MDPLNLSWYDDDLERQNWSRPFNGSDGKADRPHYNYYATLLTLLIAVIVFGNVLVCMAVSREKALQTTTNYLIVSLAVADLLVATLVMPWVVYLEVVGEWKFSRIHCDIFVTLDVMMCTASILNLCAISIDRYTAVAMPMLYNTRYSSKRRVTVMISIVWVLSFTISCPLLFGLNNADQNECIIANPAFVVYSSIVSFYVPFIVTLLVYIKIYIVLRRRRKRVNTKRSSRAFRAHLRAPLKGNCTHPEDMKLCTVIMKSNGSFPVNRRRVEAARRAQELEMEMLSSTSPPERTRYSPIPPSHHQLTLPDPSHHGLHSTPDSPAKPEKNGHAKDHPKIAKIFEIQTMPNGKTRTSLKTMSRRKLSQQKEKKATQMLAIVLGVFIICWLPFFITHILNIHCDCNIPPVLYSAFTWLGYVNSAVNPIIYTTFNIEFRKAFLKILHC
Sequence of Beta-2 adrenergic receptor (Homo sapiens) (P07550 whole entry, looked up): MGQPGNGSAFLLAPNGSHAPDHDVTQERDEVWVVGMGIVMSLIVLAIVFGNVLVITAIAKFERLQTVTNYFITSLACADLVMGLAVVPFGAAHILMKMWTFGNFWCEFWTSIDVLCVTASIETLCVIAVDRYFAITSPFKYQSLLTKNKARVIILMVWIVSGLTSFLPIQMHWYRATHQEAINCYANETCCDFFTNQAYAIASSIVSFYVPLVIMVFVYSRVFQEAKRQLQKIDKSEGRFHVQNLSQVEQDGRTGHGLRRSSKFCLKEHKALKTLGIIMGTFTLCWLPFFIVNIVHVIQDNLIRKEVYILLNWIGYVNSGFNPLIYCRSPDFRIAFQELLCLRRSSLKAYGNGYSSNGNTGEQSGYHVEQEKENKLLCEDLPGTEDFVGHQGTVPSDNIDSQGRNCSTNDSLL

Cc1ccc(C)c(S(=O)(=O)O)c1
inactive: Potency [1] | Potency [2] | Potency [3] | Potency [4] | Potency [5] | Potency [6] | Potency [7] | Potency [8] | Potency [9] | Potency [10] | Potency [11] | Potency [12] | Potency [13] | Potency [14] | Potency [15] | Potency [16] | Potency [17] | Potency [18] | Potency [19] | Potency [20]

Cc1cc(C2(c3cc(C)c(O)cc3C)OS(=O)(=O)c3ccccc32)c(C)cc1O
active: Potency [1] 21.7 µM and 19.3 µM
inactive: Potency [2] | Potency [3] | Potency [4] | Potency [5] | Potency [6] | Potency [7] | Potency [8] | Potency [9] | Potency [10] | Potency [11] | Potency [12] | Potency [13] | Potency [14] | Potency [15] | Potency [16] | Potency [17] | Potency [18]

CCc1cccc(O)c1
inactive: Potency [1] | Potency [2] | Potency [3] | Potency [4] | Potency [5] | Potency [6] | Potency [7] | Potency [8] | Potency [9] | Potency [10] | Potency [11] | Potency [12] | Potency [13] | Potency [14] | Potency [15] | Potency [16] | Potency [17] | Potency [18] | Potency [19] | Potency [20]

COc1ccccc1[N+](=O)[O-]
inactive: Potency [1] | Potency [2] | Potency [3] | Potency [4] | Potency [5] | Potency [6] | Potency [7] | Potency [8] | Potency [9] | Potency [10] | Potency [11] | Potency [12] | Potency [13] | Potency [14] | Potency [15] | Potency [16] | Potency [17] | Potency [18] | Potency [19] | Potency [20]

CC(=O)OC(C)C
inactive: Potency [1] | Potency [2] | Potency [3] | Potency [4] | Potency [5] | Potency [6] | Potency [7] | Potency [8] | Potency [9] | Potency [10] | Potency [11] | Potency [12] | Potency [13] | Potency [14] | Potency [15] | Potency [16] | Potency [17] | Potency [18] | Potency [19] | Potency [20]

CCC[C@H](N[C@@H](C)C(=O)N1[C@H](C(=O)O)C[C@@H]2CCCC[C@@H]21)C(=O)OCC
inactive: Potency [1] | Potency [2] | Potency [3] | Potency [4] | Potency [5] | Potency [6] | Potency [7] | activity change, negative = cytotoxicity [8] -3.18% [at 13.5 µM] | Potency [9] | Potency [10] | Potency [11] | Potency [12] | Potency [13] | Potency [14] | Potency [15] | Potency [16] | Potency [17] | Potency [18] | Potency [19] | Potency [20]

CCOC(=O)NNc1nncc2ccccc12
inactive: Potency [1] | Potency [2] | Potency [3] | Potency [4] | Potency [5] | Potency [6] | Potency [7] | Potency [8] | Potency [9] | Potency [10] | Potency [11] | Potency [12] | Potency [13] | Potency [14] | Potency [15] | Potency [16] | Potency [17] | Potency [18] | Potency [19] | Potency [20]

c1ccc(OCCOc2ccccc2)cc1
inactive: Potency [1] | Potency [2] | Potency [3] | Potency [4] | Potency [5] | Potency [6] | Potency [7] | Potency [8] | Potency [9] | Potency [10] | Potency [11] | Potency [12] | Potency [13] | Potency [14] | Potency [15] | Potency [16] | Potency [17] | Potency [18] | Potency [19] | Potency [20]

C=CC(C)CCCC(C)(C)O (configuration not stated)
inactive: Potency [1] | Potency [2] | Potency [3] | Potency [4] | Potency [5] | Potency [6] | Potency [7] | Potency [8] | Potency [9] | Potency [10] | Potency [11] | Potency [12] | Potency [13] | Potency [14] | Potency [15] | Potency [16] | Potency [17] | Potency [18] | Potency [19] | Potency [20]

NCCN1CCNCC1
inactive: Potency [1] | Potency [2] | Potency [3] | Potency [4] | Potency [5] | Potency [6] | Potency [7] | Potency [8] | Potency [9] | Potency [10] | Potency [11] | Potency [12] | Potency [13] | Potency [14] | Potency [15] | Potency [16] | Potency [17] | Potency [18] | Potency [19]

O=C(O)C1=NN(c2ccc(S(=O)(=O)O)cc2)C(=O)C1
inactive: Potency [1] | Potency [2] | Potency [3] | Potency [4] | Potency [5] | Potency [6] | Potency [7] | Potency [8] | Potency [9] | Potency [10] | Potency [11] | Potency [12] | Potency [13] | Potency [14] | Potency [15] | Potency [16] | Potency [17] | Potency [18] | Potency [19] | Potency [20]

OC1CCCCC1
inactive: Potency [1] | Potency [2] | Potency [3] | Potency [4] | Potency [5] | Potency [6] | Potency [7] | Potency [8] | Potency [9] | Potency [10] | Potency [11] | Potency [12] | Potency [13] | Potency [14] | Potency [15] | Potency [16] | Potency [17] | Potency [18] | Potency [19] | Potency [20]

C=CC(=O)OCCC(=O)O
inactive: Potency [1] | Potency [2] | Potency [3] | Potency [4] | Potency [5] | Potency [6] | Potency [7] | Potency [8] | Potency [9] | Potency [10] | Potency [11] | Potency [12] | Potency [13] | Potency [14] | Potency [15] | Potency [16] | Potency [17] | Potency [18] | Potency [19] | Potency [20]

CC(=O)c1ccc(S(=O)(=O)NC(=O)NC2CCCCC2)cc1
inactive: Potency [1] | Potency [2] | Potency [3] | Potency [4] | Potency [5] | Potency [6] | Potency [7] | Potency [8] | Potency [9] | Potency [10] | Potency [11] | Potency [12] | Potency [13] | Potency [14] | Potency [15] | Potency [16] | Potency [17] | Potency [18] | Potency [19] | Potency [20]
